Screening results as filed in PubChem BioAssay.
An excerpt weighted towards active compounds, which were near 9.3% of everything screened.
HCMV inh: qHTS Assay for inhibitors of the human cytomegalovirus (HCMV); 410,000 tested, 4.5% active; activity change, negative = inhibition, % at 57.5 µM; HFF cells, HCMV-luciferase reporter, 72 h; hits give low values; AID 1259415, 2018; in the data active means activity change below about -60%; inconclusive means no clear call, values can overlap the other calls; inactive means above about -39%
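Human foreskin fibroblasts infected with luciferase-reporter HCMV at MOI 1 PFU/cell, compounds at two doses. Luciferase measured 72 h post infection; normalized to buffer-only basal and Salinomycin (10uM) controls.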
FMDV antiviral: High Throughput Screening for Foot and Mouth Disease Virus Antivirals; FMDV antiviral cell-based qHTS; Potency, µM (highest dose often 57.9 µM), for inactives: at the highest dose activity change, negative = inhibition, actives largely listed as inhibitors; 410,000 tested, 1.2% active; AID 1159524, 2015; calls by dose curve; tested in HEK293T cells; further: read-out not given here; potency means the concentration at half of the fitted maximal effect; nearly all actives have a fitted effect of over 45% in size
VACV Venus inh: qHTS for Stage-Specific Inhibitors of Vaccinia Orthopoxvirus: Venus Reporter Primary qHTS; Vaccinia virus Venus reporter expression, fluorescence; Potency, µM (series often up to 36.5 µM), inactives show top-dose activity change, negative = inhibition, hits mostly inhibitors; 330,000 tested, 0.46% active; calls by dose curve; tested in A549 cells; further: potency means the concentration at half of the fitted maximal effect; nearly all actives have a fitted effect of over 30% in size
Vaccinia mCherry: qHTS for Stage-Specific Inhibitors of Vaccinia Orthopoxvirus: mCherry Reporter Primary qHTS. Potency, µM (series often up to 36.5 µM), inactives show top-dose activity change, negative = inhibition, actives largely listed as inhibitors. 310,000 tested, 0.63% active. Vaccinia virus mCherry reporter infection, fluorescence; calls by dose curve; tested in A549 cells; further: potency means the concentration at half of the fitted maximal effect; nearly all actives have a fitted effect of over 35% in size
HCV inh: qHTS Assay for Inhibitors of Hepatitis C Virus (HCV) | Huh7.5.1 HCVcc-Cre infection, luciferase reporter, 44 h | Potency, µM (doses to about 41.8 µM), for the others: top-dose activity change, negative = inhibition, hits mostly inhibitors | 340,000 tested, 3.4% active; further: potency means the concentration at half of the fitted maximal effect
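HCVcc-Cre virus at an moi near 0.5 was added right after compound to cells cultured 4 h from seeding (1,000 cells/well). Luciferase activity was determined 44 h later, 15 min after substrate addition at RT.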
Sm TGR inh: qHTS Assay for the Inhibitors of Schistosoma Mansoni Peroxiredoxins; Schistosoma mansoni thioredoxin glutathione reductase (TGR), Q962Y6; purified TGR, DTNB reduction, TNB absorbance 405 nm; Potency, µM (highest dose often 114 µM), without a hit: at the top dose activity change, negative = inhibition, usual class: inhibitors; 360,000 tested, 3% active; AID 485364, 2010; further: potency means the concentration at half of the fitted maximal effect; nearly all actives have a fitted effect of over 60% in size
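TGR 20 nM + NADPH 100 uM (dispensed conc.), cpd preinc 15 min RT; start with NADPH (500 uM addition) then DTNB (15 mM addition). Kinetic TNB absorbance, 405 nm filter. Four-parameter Hill fit across titration.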
The depositor's hits bear a star; i = inactive; u = inconclusive; x = no result given; ! = a repeat was not active. Unless noted, the call rests on the fitted dose curve; in most records, active means well fitted curve in the direction sought with a large enough effect; inconclusive means small, poorly fitted or top-dose-only effect, or another doubt; inactive means no such curve, though single readings can be large; an effect the other way counts as inactive or inconclusive. On the % scale 0 is the no-effect control and ±100 the full control effect.

SMILES | HCMV inh | FMDV antiviral | VACV Venus inh | Vaccinia mCherry | HCV inh | Sm TGR inh
O=C(c1ccc(Cl)c(S(=O)(=O)N2CCOCC2)c1)N(Cc1nnc(-c2ccccc2Cl)o1)C1CC1 | -20 | u | -10% | -28% | u | -3%
CCN(Cc1ccccc1)S(=O)(=O)c1ccc(C(=O)N(CCCN(C)C)c2nc3cc4c(cc3s2)OCO4)cc1 | -65* | -5% | u | -18% | u | -18%
C[C@@H]1CN([C@@H](C)CO)C(=O)CCCn2cc(nn2)CO[C@H]1CN(C)S(=O)(=O)c1ccccc1F | 3 | 0% | -10% | i | x | x
O=C(NNC(=O)C1CCC1)c1ccc(Br)cc1 | -35 | 11% | -6% | i | 10% | 0%
O=C(NNC(=S)Nc1ccc(F)cc1)c1cccc([N+](=O)[O-])c1 | 42 | 27% | 1% | -14% | 8% | -9%
Cc1ccc(S(=O)(=O)NCC(=O)N(CCc2ccccc2)CC(=O)NCc2ccco2)cc1 | -35 | 27% | -4% | -5% | -27% | 35µM*
Cc1ccc(-n2nc(C)c(NC(=O)CCl)c2C)cc1C | -103* | -19% | u | u | 3.5µM* | 22µM*
C[C@H]1COC2=C1C(=O)C(=O)c1c2ccc2c1CCCC2(C)C | x | -23% | 11µM* | 11µM* | u | 4µM*
Cc1nn(C)cc1/C=N/NC(=S)Nc1ccc(Cl)cc1Cl | -32 | -10% | -13% | -4% | -26% | 8%
CN(C)[C@H]1CCN([C@H]2CS(=O)(=O)N[C@@H]2COCc2ccccc2)C1 | 25 | -1% | -4% | i | x | x
Cc1[nH]c(C)c(C(=O)/C=C/c2ccc([N+](=O)[O-])cc2)c1C | -101* | 21% | x | x | u | u
CN(C)CCN(CC1CCCN(Cc2ccccc2F)C1)C(=O)Cc1ccccc1F (configuration not stated) | -24 | -2% | x | x | u | -4%
O=S(=O)(NCC1COc2ccccc2O1)c1ccc2ccccc2c1 (configuration not stated) | -3 | 27% | -15% | -18% | 2% | -2%
COc1ccc(OC)c(C(=O)Nc2c(O)ccc3ccccc23)c1 | 31 | 19% | u | 13µM* | u | x
COc1cccc(N2CCN(c3ncnc4c3nc3n4CCCCC3)CC2)c1 | -99* | 11µM* | u | u | x | -1%
COc1ccc(NC(=S)N2CCN(c3ncccn3)CC2)cc1 | u | 15% | -9% | -4% | 12% | 7%
O=C(CSc1nc2ccccc2c(=O)[nH]1)N1CCN(S(=O)(=O)c2ccccc2)CC1 | 45 | -16% | x | x | -2% | 22%
C(=C\c1ccccc1)/CSc1nnc(-c2ccccn2)n1Cc1ccco1 | -13 | 0% | u | u | 10µM* | 35µM*
CN=C1S/C(=C\c2cccn2-c2cccc(Br)c2)C(=O)N1C | -65* | 5% | x | x | -29% | x
C/C(=N\NC(=O)c1ccncc1)c1cccc(NC(=O)c2ccc(C(C)(C)C)cc2)c1 | 64 | -1% | -19% | -24% | 10µM* | -4%
Cc1c(CCO)c(=O)[nH]n1C(=O)c1ccc(F)cc1 | u | 12% | x | x | 11% | 4%
CCOc1ccc(N2C(=O)CC(N(Cc3ccco3)C(=O)CCC(=O)O)C2=O)cc1 (configuration not stated) | -10 | -6% | -3% | i | 27% | 6%
CC(=O)c1ccc(S(=O)(=O)NCC(=O)N2CCN(C/C=C/c3ccccc3)CC2)cc1 | -11 | u | -29% | -11% | -7% | 7.9µM*
O=c1ccc(S(=O)(=O)N2CCCC2)c[nH]1 | 30 | -7% | x | x | 7% | x
C[n+]1ccccc1/C=C/c1c(F)cccc1F | u | -6% | -15% | u | u | 13µM*
SMILES | HCMV inh | FMDV antiviral | VACV Venus inh | Vaccinia mCherry | HCV inh | Sm TGR inh
Cc1ccc2[nH]cc(C(c3ccccc3)c3ccc(Cl)s3)c2c1 (configuration not stated) | u | u | -3% | -5% | x | 4%
COc1cccc(N/C(N)=N/c2nc(CSc3ccccn3)cc(=O)[nH]2)c1 | x | x | x | x | x | 3%
CCOC(=O)c1cnc2c(C)cccc2c1Nc1ccc(N2CCOCC2)cc1 | x | x | x | x | 1% | -16%
COc1ccc(O)c(CN2CCCC(C(=O)c3ccccc3SC)C2)c1 (configuration not stated) | 15 | u | -5% | i | 11µM* | u
COc1ccc(-n2c(/C=C3/C(=O)Nc4ccccc43)nc3ccccc3c2=O)cc1 | u | u | -6% | i | 1% | 7%
Nc1ccccc1NC(=O)CCn1c(=S)[nH]c2ccccc2c1=O | 0 | 0% | x | x | -15% | 5%
COP(=O)(Cc1ccc(C#N)o1)OC | 5 | 8% | -14% | i | 13% | 22µM*
C/C(=N\NC(=O)Cc1ccc(Cl)cc1)c1ccccc1O | -67* | 15% | -4% | u | u | 0%
CC(=O)ON=C1C=CC(=C(C#N)c2ccccc2)C=C1 | -101* | u | -9% | 4% | x | x
C[n+]1ccccc1/C=C/c1ccccc1Cl | -79* | -6% | -25% | -29% | u | 22µM*
CCOC(=O)N1CCC(NC(=O)c2ccc3c(c2)N=C(C)c2c(C)ccc(C)c2S3)CC1 | -93* | -24% | x | x | u | -9%
Cc1onc(-c2ccccc2)c1-c1nnc(COC(=O)c2ccc(F)cc2)o1 | -3 | -22% | -13% | i | x | x
COc1ccc(C(=O)C2CCCN(Cc3cccc(C)n3)C2)c(OC)c1 (configuration not stated) | -33 | -15% | -9% | -10% | u | -9%
COc1c(C)cc(C(=O)C2CCCN(C(=O)CCc3scnc3C)C2)cc1C (configuration not stated) | -62* | -13% | -16% | -25% | 10µM* | -7%
CN1CCN(Cc2cc(=O)n3ccsc3n2)CC1 | -89* | -12% | -3% | i | 5% | -16%
C=CCn1c(SCC(=O)N2CCOCC2)nc2sc(CC)cc2c1=O | -39 | u | -24% | -21% | -5% | x
